HCMV antiviral – qHTS Assay for inhibitors of the human cytomegalovirus (HCMV); HFF cells, HCMV-luciferase reporter, 72 h; active compounds read low; hit rate 4.5% among 410,000; activity change, negative = inhibition, % at 57.5 µM; in the data active = activity change below about -60%; inconclusive = no clear call, values can overlap the other calls; inactive = above about -39%
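Steps: HFFs plated, 16 h 37C; compounds added; HCMV-luciferase added to MOI 1 PFU/cell; 72 h 37C; OneGlo reagent, 5 min room temperature; luminescence read, normalized to controls.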
Pf growth 96h – Primary qHTS for delayed death inhibitors of the malarial parasite plastid, 96 hour incubation | Potency, µM (series often up to 28.7 µM), most hits filed as inhibitors | hit rate 6.9% among 320,000 | P. falciparum luciferase reporter growth, 96 h | AID 504834, 2011
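Readout is luminescence from an integrated firefly luciferase in P. falciparum. Red cells, 2% hematocrit and 0.05% parasitemia final, were cultured with compound through two parasite generations (96 hours) at 37 C, 5% CO2.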
Pf growth 48h – Primary qHTS for delayed death inhibitors of the malarial parasite plastid, 48 hour incubation | P. falciparum luciferase growth in erythrocytes, 48 h | Potency, µM (highest dose often 28.7 µM), actives largely listed as inhibitors | hit rate 5.9% among 310,000
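Luminescence readout; reporter = integrated firefly luciferase in P. falciparum. RBC culture at 2% hematocrit, 0.1% parasitemia final, 37 C/5% CO2; decreased signal taken as growth inhibition.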
Lassa entry inh – qHTS for Inhibitors of binding or entry into cells for Lassa Virus | Lassa virus pseudotype entry inhibition, cell reporter | hit rate 1.2% among 300,000 | Potency, µM (top dose mostly 37.9 µM), most hits filed as inhibitors; calls by dose curve; tested in HEK293 cells; note: nearly all actives have a fitted effect of over 50% in size
Marburg entry inh – qHTS for inhibitors of binding or entry into cells for Marburg Virus; Marburg virus pseudotyped entry inhibition, cell reporter; Potency, µM (titrated, usually from 37.8 µM), actives largely listed as inhibitors; hit rate 1.8% among 300,000; AID 540276, 2011; calls by dose curve; tested in HEK293 cells
HCV inhibitor – qHTS Assay for Inhibitors of Hepatitis C Virus (HCV); Potency, µM (series often up to 41.8 µM), most hits filed as inhibitors; Huh7.5.1 HCVcc-Cre infection, luciferase reporter, 44 h; hit rate 3.4% among 340,000
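Whole-lifecycle infectious HCVcc-Cre system; cells 1,000/well, compound then virus (~0.5 moi) added 4 h after plating, 44 h culture. Luciferase read 15 sec following 15 min substrate incubation, room temp.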
Each line names hits and unclear results; the compound was inactive in the other large screens. Compounds with a hit are over-represented: about 14% of the library has one in this group of screens. Unless noted, calls come from the whole dose curve; as a rule, active = well fitted inhibition curve with a large enough effect; inconclusive = small, poorly fitted or top-dose-only effect, or another doubt; inactive = no such curve, though single readings can be large or run the other way.

O=C(CN1C(=O)CC(c2ccco2)Sc2ccccc21)Nc1ccc(OC(F)(F)F)cc1 (stereo not drawn)	none (no result: Pf growth 96h, Pf growth 48h, Lassa entry inh, HCV inhibitor)
CC1CCCN(S(=O)(=O)c2ccc3c(c2)CCN3C(=O)CCC(=O)O)C1 (stereo not drawn)	none (no result: Pf growth 96h, Pf growth 48h, HCV inhibitor)
Cc1cccc(N2CCN(C(=O)CN3C(=O)COc4ccc(S(=O)(=O)N5CCC(C)CC5)cc43)CC2)c1C	none (no result: Pf growth 96h, Pf growth 48h, HCV inhibitor)
C=C(Br)CN1[C@@H](Cc2ccccc2)[C@H](O)[C@@]23C=C[C@@H](C[C@@H]2S1(=O)=O)O3	none (no result: Pf growth 96h, Pf growth 48h, Lassa entry inh, Marburg entry inh)
CCN(C(=O)c1cn(CC)c(=O)c2cc(OC)c(OC)cc12)c1ccccc1F	none (no result: Pf growth 96h, Pf growth 48h, HCV inhibitor)
Cc1[nH]n(-c2ccccc2)c(=O)c1/C=N/NC(=O)c1cccc([N+](=O)[O-])c1	HCMV antiviral -104, Pf growth 96h inconclusive, Lassa entry inh inconclusive, Marburg entry inh inconclusive
Cc1ccc(CNC(=O)c2nnn(Cc3ccc(F)cc3)c2N)cc1	none (no result: Pf growth 96h, Pf growth 48h, HCV inhibitor)
CCOC(=O)c1nnn(-c2nonc2N)c1-c1ccc(F)cc1	Pf growth 48h 12µM (no result: Lassa entry inh, Marburg entry inh)
COc1ccc(N2C(N)=NC(N)=NC2(C)C)cc1	HCMV antiviral inconclusive, Pf growth 96h inconclusive, Pf growth 48h 0.033µM, Lassa entry inh inconclusive, Marburg entry inh inconclusive
CCOc1ccc(CCNCc2c(C(=O)O)n(Cc3ccc(C)cc3)c3cc(OC)ccc23)cc1	Lassa entry inh inconclusive (no result: Pf growth 96h, Pf growth 48h, Marburg entry inh, HCV inhibitor)
COc1ccccc1OCCSc1ncnc2nc[nH]c12	Pf growth 96h 12µM
COc1ccc2c3c([nH]c2c1)[C@H](CO)N(C(=O)c1cccc(F)c1)CC31CCN(S(=O)(=O)c2cccs2)CC1	none (no result: Pf growth 96h, Pf growth 48h, Lassa entry inh, Marburg entry inh, HCV inhibitor)
CCC(=O)N1c2ccc(S(=O)(=O)CCC(=O)N3CCN(c4ccc(F)cc4)CC3)cc2CC1C (stereo not drawn)	none (no result: Pf growth 96h, Pf growth 48h, HCV inhibitor)
CNC(=S)N(Cc1ccc(OC)cc1)C1CC(=O)N(c2ccc(C(=O)OC)cc2)C1=O (stereo not drawn)	Pf growth 96h 5.9µM, Pf growth 48h inconclusive (no result: Lassa entry inh)
N#CCN(N=Nc1ccccc1)c1ccccc1	Pf growth 48h 10.4µM (no result: Lassa entry inh, Marburg entry inh)
CNC(=O)c1[nH]cnc1C(=O)N[C@@H](CCCCNC(=O)OC(C)(C)C)C(=O)OC(C)(C)C	Pf growth 96h inconclusive (no result: Lassa entry inh, Marburg entry inh)
Cc1nn(C2CCS(=O)(=O)C2)c(Cl)c1/C=C/C(=O)OCC(=O)c1cc(C)n(-c2ccc(F)cc2)c1C (stereo not drawn)	HCMV antiviral -86, Pf growth 96h inconclusive, Pf growth 48h 15µM, Lassa entry inh inconclusive, Marburg entry inh inconclusive, HCV inhibitor 4µM
CC(C)=CCN1CCN(Cc2cccc3nonc23)CC1CCO (stereo not drawn)	Pf growth 96h 2.08µM, Marburg entry inh inconclusive
CN(C)c1ccc(-c2ccnc3c2CC(C)(C(=O)NCC2CCOCC2)O3)cc1 (stereo not drawn)	none (no result: Pf growth 96h, Pf growth 48h, Lassa entry inh, Marburg entry inh, HCV inhibitor)
O=[N+]([O-])c1cccnc1SCc1c(F)cccc1Cl	Pf growth 96h inconclusive, Pf growth 48h 13.1µM, Marburg entry inh inconclusive
CCN(c1ccccc1)S(=O)(=O)c1ccc2c(c1)CC(C)N2C(=O)C1CC1 (stereo not drawn)	Pf growth 96h 4.1µM, Pf growth 48h inconclusive, Lassa entry inh inconclusive, HCV inhibitor inconclusive
CC(C)(C)c1ccc(C(=O)N2CCCCCC2=O)cc1	Pf growth 48h 5.2µM, Lassa entry inh inconclusive, Marburg entry inh inconclusive
COc1ccc(C(O)(CCc2ccccc2)CCN2CCCCC2)cc1 (stereo not drawn)	Pf growth 48h inconclusive, Lassa entry inh inconclusive, Marburg entry inh inconclusive, HCV inhibitor 32µM
O=C(Nc1cccc(Cl)c1)c1csc(C(O)c2cccc(C(F)(F)F)c2)n1 (stereo not drawn)	none (no result: Pf growth 96h, Pf growth 48h, Lassa entry inh, Marburg entry inh, HCV inhibitor)
CCC[C@@H]1Cc2ccccc2N1C(C)=O	none (no result: Lassa entry inh, Marburg entry inh)
COc1ccc(-c2cn(Cc3ccc(C(=O)c4ccccc4)cc3)nn2)cc1	HCMV antiviral -82.3 (no result: Lassa entry inh, Marburg entry inh)
